Proliferation data for 61 molecules are collected here from PubChem BioAssay AID2380 (Sanford-Burnham Center for Chemical Genomics, 2010).

About 960 (0.29%) of roughly 330,000 compounds were called active.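 How the source made its calls: active means compounds whose signal lies at least 3.5 SD above the mean of all wells on their plate; inactive means the rest.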 The sample as a whole holds a higher share of actives than the screen did.

The assay can be described thus: small molecules increasing insulinoma cell replication – ATP luminescence, uHTS, primary screen (AID 2380).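 Further: 0% = DMSO-treated cells in low-serum medium and 100% = 10% serum control.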 The note with it: MIN6 cells proliferation, ATPlite luminescence, 48 h; at 10 µM; active compounds read high; 100% = growth in 10% serum; cells starved in 0.2% serum. For orientation: ATP-based viability assays read luminescence as a measure of living cells.
As for `CCOC(=O)N1CCN(C(=O)c2cn(C)c3ccc(S(=O)(=O)N4CCCC4)cc3c2=O)CC1`, the proliferation was -0.22% (inactive).

Turning to `O=S(=O)(NCCc1ccc(F)cc1)c1cccc2cccnc12`, the proliferation is 3.17% (inactive).

Take `O=C(CSc1nc2ccccc2[nH]1)N/N=C/C=C\c1ccccc1[N+](=O)[O-]`: the proliferation was 6.1% (active).

In the case of `COCCCNC(=O)Cn1c(=O)n(Cc2ccccc2Cl)c(=O)c2cc(OC)c(OC)cc21`, the proliferation is -2.84% (inactive).

Take `COc1cccc(NC(=O)C2CCCN(c3ncnc4c3nc3n4CCCCC3)C2)c1` (stereo unspecified): the proliferation is 5.62% (inactive).

Regarding `O=C(Nn1c(-c2ccc(Cl)cc2)nc2ccccc2c1=O)c1cccnc1Cl`, the proliferation was -0.79% (inactive).

As to `COc1ccc(-n2nnnc2CNC(=O)c2ccc3ccccc3c2)cc1`, the proliferation is -1.98% (inactive).

Take `FC(F)(F)c1cccc(NC(=S)Nc2cccc(Cl)c2)c1`: the proliferation was -6.83% (inactive).

As to `N#CCc1ccc(NC(=O)c2ccccc2C(=O)Nc2ccc(CC#N)cc2)cc1`, the proliferation is -4.24% (inactive).

Regarding `NC(=O)C1CCN(C2OC(=O)c3ccccc32)CC1` (stereo unspecified), the proliferation was -1.61% (inactive).

As to `COc1ccc(CCC(=O)c2ccc(OC)cc2)cc1`, the proliferation was 5.33% (active).

As to `COc1ccccc1OCc1ccc(C(=O)N2CCN(C)CC2)o1`, the proliferation was 7.74% (active).

For `CC(=O)Nc1ccc(/C(C)=N/NC(=O)CN(c2ccccc2Br)S(C)(=O)=O)cc1`, the proliferation is 0% (inactive).

For `COc1ccc(N(CC(=O)N2CCOCC2)S(=O)(=O)c2ccccc2)cc1Cl`, the proliferation was -0.37% (inactive).

Turning to `Cc1ccc(S(=O)(=O)N2CCCCC2)cc1C(=O)N1CCN(CCO)CC1`, the proliferation was 12.6% (active).

For the molecule `CCC1(C)Cc2c(sc3nnn(CC(=O)Nc4ccc(Cl)cc4)c(=O)c23)CO1` (stereo unspecified), the proliferation was -4.3% (inactive).

Regarding `O=C(NC(=S)Nc1cccc2c(O)cccc12)c1cccc(Br)c1`, the proliferation was -7.11% (inactive).

`COc1cc(/C=C/CO)cc(OC)c1O[C@@H]1O[C@H](CO)[C@@H](O)[C@H](O)[C@H]1O`: the proliferation is -0.51% (inactive).

As to `CC(C)c1nnc(NC(=O)COC(=O)/C=C/c2ccc([N+](=O)[O-])cc2)s1`, the proliferation was 0.53% (inactive).

Turning to `C[C@@H](Nc1nc(-c2ccccc2)nc2c1oc1ccccc12)C(=O)O`, the proliferation was -1.21% (inactive).

Take `O=C(Nc1ccc(F)cc1)C1CCCN(S(=O)(=O)c2ccc(-n3cnnn3)cc2)C1` (stereo unspecified): the proliferation was 0% (active).

Consider `O=C(Nc1ccccc1N1CCCC1)c1ccc2ccccc2c1`, for which the proliferation is -2.88% (inactive).

For `CC(C)OCCCNC(=S)N1CCC(C(=O)c2ccc3c(c2)OCCO3)CC1`, the proliferation is -1.17% (inactive).

Turning to `Cc1cc(C(=O)NNC(=S)Nc2ccccc2C)cs1`, the proliferation is 0% (inactive).

As to `COc1cccc(CNC(=O)CCC2CCCN(C(=O)c3ccoc3C)C2)c1` (stereo unspecified), the proliferation was 12.3% (active).

Take `O=C(NNC(=O)C(O)c1ccccc1)NC1CCCCC1` (stereo unspecified): the proliferation was -1.83% (inactive).

Consider `Cn1nc(-c2ccccc2)c2cc([N+](=O)[O-])ccc21`, for which the proliferation was 8.71% (active).

Consider `O=C(OCCN1CCOCC1)C1(c2ccccc2)CCCCC1`, for which the proliferation is 5.6% (inactive).

In the case of `COc1ccc(CCn2c(=N)c(C(=O)NCC3CCCO3)cc3c(=O)n4cccc(C)c4nc32)cc1OC` (stereo unspecified), the proliferation was -3.69% (inactive).

On to `CCOc1ccccc1NC(=O)Nc1cc(OC)ccc1OC`, for which the proliferation is 7.28% (active).

Take `CCCN1C(=O)C(Cc2nc3ccccc3c(=O)n2-c2ccccc2)c2cc(C)ccc21` (stereo unspecified): the proliferation is -2.19% (inactive).

On to `CC(C)Cc1nc(Nc2ccc(S(=O)(=O)N3CCCC3)cc2)c2nnn(Cc3ccccc3)c2n1`, for which the proliferation is -0.74% (inactive).

As to `O=C(c1ccc2c(c1)N(Cc1ccc(F)cc1)C(=O)c1ccccc1S2(=O)=O)N1CCN(c2ccccn2)CC1`, the proliferation was -0.68% (inactive).

For the molecule `O=C(NCc1ccc2c(c1)OCO2)c1cc2c(s1)CS(=O)(=O)C2`, the proliferation is -0.86% (inactive).

In the case of `Cc1cccc(NS(=O)(=O)c2cccc(C(=O)NNC(=O)c3ccccc3O)c2)c1`, the proliferation was 1.68% (inactive).

As for `Cc1cccc(CN2CCC(n3nccc3NC(=O)c3ccccc3C)CC2)n1`, the proliferation was 0.34% (inactive).

`CN(CCc1cnn(C)c1)Cc1cn(C)nc1-c1ccccc1F`: the proliferation is -0.61% (inactive).

Regarding `O=S(=O)(NCc1ccccn1)c1ccc(F)cc1`, the proliferation was 0.39% (inactive).

Regarding `Cc1ccccc1NC(=S)NNC(=O)c1cccc(Br)c1`, the proliferation was 13.8% (active).

Turning to `Cc1ccc2c(c1)N(S(=O)(=O)c1cc(-c3cc(C)no3)ccc1C)CCO2`, the proliferation was -6.66% (inactive).

Consider `COc1ccc(CN(C(=O)CSc2nnc(-c3ccc(OC)c(OC)c3)o2)c2ccc(F)cc2)cc1`, for which the proliferation was -1.49% (inactive).

Turning to `CCC(NC(=O)c1ccccc1NC(=O)c1ccccc1)C(=O)NNC(=O)CSc1nc2ccccc2o1` (stereo unspecified), the proliferation was -0.4% (inactive).

In the case of `CN(CC(=O)Nc1c(Cl)cccc1Cl)C(=O)CC1OC(=O)c2ccccc21` (stereo unspecified), the proliferation is -1.95% (inactive).

Turning to `O=C(CN1CCN(c2ccc(F)cc2)CC1)Nc1cccc(C(F)(F)F)c1`, the proliferation is -3.27% (inactive).

As to `Cc1nn(C(C)C(=O)NCCC2=CCCCC2)c(=O)c2nn(-c3ccccc3)c(C)c12` (stereo unspecified), the proliferation is 11.7% (active).

Turning to `CCC(C(=O)NC1CCCC1)N(C(=O)Cn1nnc(-c2ccc(C)o2)n1)c1ccc(OC)c(OC)c1` (stereo unspecified), the proliferation is 5.41% (inactive).

As for `COc1ccc(C(=O)CCC(=O)Nc2ccc(Cl)cc2)cc1`, the proliferation is -2.97% (inactive).

On to `COc1ccccc1N(C)C(=O)c1cc(S(=O)(=O)N2CCc3ccccc32)cn1C`, for which the proliferation was -2.09% (inactive).

Regarding `COc1ccc(N(CC(=O)Nc2cc(OC)cc(OC)c2)S(=O)(=O)c2c(C)n[nH]c2C)cc1`, the proliferation is -2.27% (inactive).

In the case of `CN(CC(=O)Nc1c(Cl)cccc1Cl)C(=O)c1ccncc1`, the proliferation is -1.79% (inactive).

In the case of `CC1CCN(C(=O)CCc2nnc3ccc(NCc4ccco4)nn23)CC1`, the proliferation was -1.78% (inactive).

With `COc1ccc(N2CCN(C(CNS(=O)(=O)c3ccc(C)cc3)c3ccccc3)CC2)cc1` (stereo unspecified), the proliferation was -4.55% (inactive).

Regarding `COC(=O)c1ccc(CN2CCN(CCCc3ccccc3)C(CCO)C2)cc1` (stereo unspecified), the proliferation is -3.99% (inactive).

As for `O=C(NNC(=S)NCc1ccccc1)c1ccc(OC(F)F)cc1`, the proliferation is 0% (active).

Turning to `O=C(COC(=O)c1ccccc1)Nc1cccc(S(=O)(=O)N2CCOCC2)c1`, the proliferation was 1.39% (inactive).

As to `CC(=O)c1ccc(S(=O)(=O)NCc2nnnn2-c2ccccc2)cc1`, the proliferation was 11.8% (active).

With `CC(=O)NC(C)(C)C1CC=C(C)/C(=N\O)C1` (stereo unspecified), the proliferation is -0.3% (inactive).

Take `CCOC(=O)c1c(N=CN(C)C)c(C#N)c2n1CCCC2`: the proliferation was 5.05% (inactive).

`CC(NC(=O)C1CCCN(S(=O)(=O)c2ccc(-n3cnnn3)cc2)C1)c1ccc(F)cc1` (stereo unspecified): the proliferation is -0.52% (inactive).

On to `COc1ccc(-n2nnnc2SCc2nc(N)nc(N3CCOCC3)n2)cc1`, for which the proliferation is -2.85% (inactive).

In the case of `CC1(C)O[C@@H]2[C@H](O1)[C@@H](CO)O[C@H]2n1c(N2CCCCC2)nc2c(N)ncnc21`, the proliferation is 1.62% (inactive).
